In PubChem BioAssay AID1780 (National Center for Advancing Translational Sciences (NCATS), 2009):
Activity calls are given as the source filed them. Calls come from the whole dose curve; as a rule, active = well fitted curve in the direction sought with a large enough effect; inactive = no such curve, though single readings can be large or run the other way.

molecular target: Pyruvate kinase PKM (Homo sapiens) (UniProt P14618); experiment: Confirmation Concentration-Response Assay for Activators of Human Muscle isoform 1 Pyruvate Kinase; conditions: purified hPK-M1, Kinase-Glo ATP luminescence, 1 h; series mostly up to 57.5 µM
Source text: Confirmatory assay NIH Chemical Genomics Center [NCGC] Matthew G. Vander Heiden, M.D., Ph.D. [Harvard Medical School, 77 Avenue Louis Pasteur, Boston, MA 02115] NCGC Assay Overview: Human pyruvate kinase […] (hPK-M1) enzyme was supplied as a highly purified (>95% pure) preparation from Harvard Medical School and assayed for its ability to generate ATP from ADP using phosphoenolpyruvate (PEP) as a substrate. ATP generation was detected in a coupled reaction by luciferase-mediated luminescence, an ATP-dependent process. Pyruvate kinase substrates, PEP and ADP, were present in the assay at Km and approximately 10-fold below Km respectively. The enzyme was assayed at an intermediate level of activity to screen for both inhibitors and activators.
NCGC Assay Protocol Summary for M1-isoform: Three uL of substrate mix (at r.t.) in assay buffer (50 mM Imidazole pH7.2, 50 mM KCl, 7 mM MgCl2, 0.01% Tween 20, 0.05% BSA) was dispensed into white solid bottom 1,536 well microtiter plates so that the final concentrations of substrates in the assay were 0.1 mM ADP and 0.5 mM PEP. 23 nL of compound were delivered by a pin tool and 1 uL of enzyme mix (final concentration of 1 nM) in assay buffer (4 degree Celsius) was added. Plates were incubated at room temperature for 1 hour. Two uL of detection mix (Kinase-Glo, Promega; at 4 degree Celsius protected from light) was added and luminescence read by a ViewLux (Perkin Elmer) at 1 second exposure/plate. Data were normalized to the uninhibited (row 31). Additionally, a no enzyme and 5-fold enzyme control was dispensed in row 32, split equally between the two conditions.

Sequence of Pyruvate kinase PKM (Homo sapiens) (P14618 whole entry, looked up, canonical isoform): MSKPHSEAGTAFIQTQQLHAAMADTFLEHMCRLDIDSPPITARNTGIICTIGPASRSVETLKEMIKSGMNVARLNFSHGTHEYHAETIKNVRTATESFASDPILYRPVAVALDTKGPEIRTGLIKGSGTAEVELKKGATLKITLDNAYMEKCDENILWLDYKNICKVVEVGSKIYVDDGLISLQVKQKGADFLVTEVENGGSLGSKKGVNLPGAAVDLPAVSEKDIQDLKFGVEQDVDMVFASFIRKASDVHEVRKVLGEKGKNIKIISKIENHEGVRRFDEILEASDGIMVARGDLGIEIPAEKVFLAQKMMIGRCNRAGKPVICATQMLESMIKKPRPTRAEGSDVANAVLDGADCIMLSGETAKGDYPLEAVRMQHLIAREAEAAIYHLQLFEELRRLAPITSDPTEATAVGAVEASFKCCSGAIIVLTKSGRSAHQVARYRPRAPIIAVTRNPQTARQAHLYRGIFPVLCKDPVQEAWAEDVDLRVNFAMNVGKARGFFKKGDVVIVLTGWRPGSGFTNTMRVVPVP

outcome, inactive:
CCCCCn1ncc2c3sc(C)cc3n(C)c2c1=O
O=C(c1ccc2c(c1)OCCO2)N1CCN(S(=O)(=O)c2c(F)cccc2F)CC1
O=S(=O)(NC1CCN(S(=O)(=O)c2c(F)cccc2F)C1)c1ccc2c(c1)OCCO2 (centres undefined)
Cc1cc2c(s1)c1cnn(Cc3cccc(Cn4ncc5c6sc(C)cc6n(C)c5c4=O)c3F)c(=O)c1n2C
Cc1cc2c(s1)c1cnn(Cc3ccc(-c4ccccc4)cc3)c(=O)c1n2C
O=S(=O)(c1ccc2c(c1)OCCO2)N1CCN(S(=O)(=O)c2c(F)cccc2F)CC1
O=S(=O)(c1ccc2c(c1)OCCO2)N1CCCN(S(=O)(=O)c2c(F)cccc2F)CC1
O=S(=O)(c1ccc(Cl)cc1)N1CCN(S(=O)(=O)c2ccc3c(c2)OCCO3)CC1
COc1ccc(S(=O)(=O)N2CCN(S(=O)(=O)c3ccc(OC)cc3)CC2)cc1
COC(=O)c1cc2c(s1)c1cnn(Cc3ccccc3F)c(=O)c1n2C
O=S(=O)(c1ccc2c(c1)OCCCO2)N1CCN(S(=O)(=O)c2c(F)cccc2F)CC1
Cc1cc2c(s1)c1cnn(Cc3cccc(F)c3F)c(=O)c1n2C
O=S(=O)(c1c(F)cccc1F)N1CCN(S(=O)(=O)c2c(F)cccc2F)CC1
O=S(=O)(c1ccc2c(c1)OCO2)N1CCN(S(=O)(=O)c2c(F)cccc2F)CC1
CCn1c2cc(C)sc2c2cnn(Cc3ccccc3F)c(=O)c21
Cc1cc2c(s1)c1cnn(-c3ccccc3)c(=O)c1n2C
CC(C)c1cc2c(s1)c1cnn(Cc3ccccc3F)c(=O)c1n2C
C[C@H]1CN(S(=O)(=O)c2c(F)cccc2F)CCN1S(=O)(=O)c1ccc2c(c1)OCCO2
O=S(=O)(NC1CCN(S(=O)(=O)c2ccc3c(c2)OCCO3)CC1)c1c(F)cccc1F
